Test results from the supplement of paper PMC6607015.
Counter-ions that a name gives are not always drawn.

Key:
Settings in all cases: compound concentration in added solution (µM; 5 µl added to 20 µl cells): 10; 18 h
A431 [1] = test: LBPA endosome anti-LBPA integrated intensity (sum per cell), Z-score; higher = more LBPA staining
How it was run: (§1)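 The data are Z-scores, normalised in AcuityXpress, of integrated LBPA or filipin intensity in each cell, either whole-cell or restricted to LBPA endosomes. HeLa MZ or A431 cells, 3,500 per well in 20 µl, were seeded onto 5 µl of 10 µM compound solution in duplicate 384-well plates and incubated 18 h. Fixed cells were stained and imaged, with intensities extracted by MetaXpress segmentation.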

HeLa MZ [2] = test: as above
How it was run: as §1

A431 [3] = test: whole-cell filipin (free cholesterol) integrated intensity, Z-score; higher = more cholesterol staining
How it was run: as §1

HeLa MZ [4] = test: as above
How it was run: as §1

A431 [5] = test: filipin (cholesterol) integrated intensity within LBPA endosomes, Z-score; higher = more cholesterol in LBPA endosomes
How it was run: as §1

HeLa MZ [6] = test: as above
How it was run: as §1

Compound | LBPA endosome anti-LBPA integrated intensity (z-score) (A431 [1]) | LBPA endosome anti-LBPA integrated intensity (z-score) (HeLa MZ [2]) | whole-cell filipin (z-score) (A431 [3]) | whole-cell filipin (z-score) (HeLa MZ [4]) | filipin (z-score) (A431 [5]) | filipin (z-score) (HeLa MZ [6])
O=C(O)c1ccccc1Nc1cccc(C(F)(F)F)c1 [Flufenamic acid] | -0.586 | -0.521 | -0.734 | -0.685 | -0.54 | -0.632
Nc1nc(=S)c2ncn([C@@H]3O[C@H](CO)[C@@H](O)[C@H]3O)c2[nH]1 [Thioguanosine] | -0.355 | 1.49 | -1.06 | -0.863 | -0.656 | -0.626
O=P(O)(O)C(Cl)(Cl)P(=O)(O)O [Clodronate] | -0.576 | -0.865 | -0.177 | -0.446 | -0.541 | -0.434
NCCCC[C@H](N[C@@H](CCc1ccccc1)C(=O)O)C(=O)N1CCC[C@H]1C(=O)O [Lisinopril] | -0.555 | -0.949 | -0.886 | -0.862 | -0.636 | -0.71
CCCC(=O)Nc1ccc(OCC(O)CNC(C)C)c(C(C)=O)c1 (configuration not stated) [Acebutolol hydrochloride] | -0.335 | -0.6 | -0.712 | -0.665 | -0.476 | -0.408
C=CCSCC1Nc2cc(Cl)c(S(N)(=O)=O)cc2S(=O)(=O)N1 (configuration not stated) [Althiazide] | -0.575 | -1.6 | -0.613 | -0.588 | -0.491 | -0.642
Nc1ccc(S(=O)(=O)Nc2ccccn2)cc1 [Sulfapyridine] | -0.468 | -0.131 | -0.33 | -0.348 | -0.499 | -0.602
Fc1ccc(C(c2ccc(F)cc2)N2CCN(C/C=C/c3ccccc3)CC2)cc1 [Flunarizine dihydrochloride] | 0.53 | -0.311 | 0.301 | -0.958 | 0.627 | 0.163
CCCNC(C)(C)COC(=O)c1ccccc1 [Meprylcaine hydrochloride] | -0.522 | -0.427 | -0.299 | -0.094 | -0.429 | -0.419
N#CC(c1ccc(Cl)cc1)c1c(Cl)cc(-n2ncc(=O)[nH]c2=O)cc1Cl (configuration not stated) [Diclazuril] | -0.281 | 0.505 | 0.197 | 0.559 | -0.215 | -0.204
CC(=O)OCC(=O)[C@@]1(O)CC[C@H]2[C@@H]3CCC4=CC(=O)CC[C@]4(C)[C@@]3(F)[C@@H](O)C[C@@]21C [Fludrocortisone acetate] | -0.127 | -0.216 | -0.382 | -0.957 | -0.321 | -0.564
CC[N+](C)(CC)CCC[n+]1c(-c2ccccc2)c2cc(N)ccc2c2ccc(N)cc21 [Propidium iodide] | -0.615 | -1.77 | -0.548 | -0.836 | -0.56 | -0.527
